Screening results deposited in PubChem BioAssay by National Center for Advancing Translational Sciences (NCATS).
Rows were chosen to be rich in hits. Some 19% of all compounds tested hit in one or more screens of this group.
TDP1 cell noCPT – qHTS for Inhibitors of human tyrosyl-DNA phosphodiesterase 1 (TDP1): qHTS in cells in absence of CPT. DT40 Tdp1-/- hTDP1 cells, no CPT, ATP luminescence, 48 h. Potency, µM (highest dose often 46.2 µM), without a hit: at the highest dose activity change, negative = growth inhibition, hits mostly inhibitors. hit rate 15% among 420,000. AID 686978, 2013; also: potency is read from the fitted curve at half-maximal effect; % is scaled to controls: 0 for no effect and ±100 for the full control effect; nearly all actives have a fitted effect of over 55% in size
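Chicken DT40 Tdp1-/- cells stably complemented with human TDP1 were seeded at 400 cells/well with DMSO in place of 20 nM camptothecin. After compound pinning, cells grew at least 48 hr at 37 °C; viability read by CellTiter-Glo luminescence.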
TGFb inhibitor – qHTS for Inhibitors of TGF-b | HepG2 CAGA-GFP TGF-b/SMAD3 reporter, GFP fluorescence, 18 h; TGF-beta stimulated, 500 pg/mL final | Potency, µM (series often up to 46.1 µM), inactives show at the top dose activity, negative = inhibition, actives largely listed as inhibitors | hit rate 1.2% among 410,000 | AID 588855, 2011; also: potency is read from the fitted curve at half-maximal effect; % is scaled to controls: 0 for no effect and ±100 for the full control effect; nearly all actives have a fitted effect of over 65% in size
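Inhibition was scored as loss of TGF-beta-induced (500 pg/mL final, 18 hours, 37 degrees C) GFP in HEPG2 cells carrying a CAGA-GFP reporter, in DMEM with 1% FBS. Well GFP was summed per cell; Activity was normalised to unstimulated and stimulated DMSO wells, then concentration-response fitting.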
IL1B secr inh – qHTS for Inhibitors of Inflammasome Signaling: IL-1-beta AlphaLISA Primary Screen. THP-1 LPS/ATP IL-1B secretion, AlphaLISA, 16 h; stronger effect = lower value. activity change, % at 57.5 µM. hit rate 4.7% among 360,000; in the data active = activity change below about -50%; inconclusive = mostly about -30% to -49%; also: % is scaled to controls: 0 for no effect and ±100 for the full control effect
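Secreted IL-1B measured by AlphaLISA bead assay after 16 h compound exposure of THP-1 cells; compounds (final up to 57.5 uM) added 1 h before LPS (250 ng/mL) and ATP (1.25 mM) stimulation; lower signal means less secretion.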
HepG2 viability – qHTS for Inhibitors of TGF-b: Cytotox Counterscreen. Potency, µM (top dose mostly 46.1 µM), for the others: at the highest dose activity change, negative = cytotoxicity, most hits filed as cytotoxic. AID 588856, 2011. hit rate 0.76% among 410,000. HepG2 CAGA-GFP viability, ATP luminescence, 18 h; also: potency is read from the fitted curve at half-maximal effect
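CellTiter-Glo luminescence gave cytotoxicity after 18 hours at 37 degrees C. The cells were HepG2 CAGA-GFP in 1% FBS DMEM, stimulated with 500 pg/mL TGF-beta after compound addition. %Activity was normalised to no-cell wells (complete cell-killing) and DMSO (no toxicity), and curves were fitted and classified.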
DT40 TDP1 CPT – qHTS for Inhibitors of human tyrosyl-DNA phosphodiesterase 1 (TDP1): qHTS in cells in presence of CPT; chicken DT40 Tdp1-/-;hTDP1 cells + 20 nM CPT, ATP luminescence, 48 h; hit rate 12% among 420,000; Potency, µM (top dose mostly 46.2 µM), inactives show at the top dose activity change, negative = growth inhibition, usual class: inhibitors; AID 686979, 2013; also: potency is read from the fitted curve at half-maximal effect; % is scaled to controls: 0 for no effect and ±100 for the full control effect; nearly all actives have a fitted effect of over 55% in size
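Cell growth measured by CellTiter-Glo luminescence after a minimum 48 h, 37 C compound exposure with 20 nM CPT in Tdp1-knockout DT40 cells stably expressing hTDP1, seeded 400/well; qHTS titration format.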
S-ASM inh – Inhibitors of Secretory Acid Sphingomyelinase (S-ASM): qHTS. hit rate 0.006% among 340,000. placental ASM, HMU-PC fluorogenic substrate, 60 min. Potency, µM (titrated, usually from 57.5 µM), for inactives: at the highest dose activity change, negative = inhibition, most hits filed as inhibitors; also: potency is read from the fitted curve at half-maximal effect
Target sequence (P17405 47-631 limits assumed): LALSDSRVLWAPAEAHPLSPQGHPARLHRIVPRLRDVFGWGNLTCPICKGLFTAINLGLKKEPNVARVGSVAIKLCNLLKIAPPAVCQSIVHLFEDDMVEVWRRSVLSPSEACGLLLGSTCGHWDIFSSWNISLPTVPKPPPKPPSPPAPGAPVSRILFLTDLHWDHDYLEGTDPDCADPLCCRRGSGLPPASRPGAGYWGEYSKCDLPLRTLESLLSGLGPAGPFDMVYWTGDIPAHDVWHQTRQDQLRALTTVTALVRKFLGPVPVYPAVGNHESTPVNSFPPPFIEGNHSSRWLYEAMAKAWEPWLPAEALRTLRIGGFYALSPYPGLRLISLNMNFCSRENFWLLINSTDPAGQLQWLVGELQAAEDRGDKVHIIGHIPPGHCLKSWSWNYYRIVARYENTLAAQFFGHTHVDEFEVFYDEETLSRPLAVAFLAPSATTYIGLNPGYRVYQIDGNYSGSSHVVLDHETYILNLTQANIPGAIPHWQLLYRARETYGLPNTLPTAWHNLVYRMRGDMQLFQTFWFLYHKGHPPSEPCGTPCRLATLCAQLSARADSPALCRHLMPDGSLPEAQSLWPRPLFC
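Fluorogenic HMU-PC substrate (9 uM final) is turned over by placental ASM in 60 min at 37 C after a 10 min compound preincubation. Reaction ended by alkaline stop (pH 10), with fluorescence read at 386/447 nm.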
Active calls of the source: *; [ ] = remark or other dose. Unless noted, calls follow the shape of the dose curve; as a rule, active = well fitted curve in the direction sought with a large enough effect; inconclusive = small, poorly fitted or top-dose-only effect, or another doubt; inactive = no such curve, though single readings can be large; an effect the other way counts as inactive or inconclusive.

COC(=O)c1ccc(Cn2cnc3c(Cl)ncnc32)cc1 was read as TDP1 cell noCPT inconclusive, TGFb inhibitor -9.7%, IL1B secr inh -93.7*, HepG2 viability -3.3%, DT40 TDP1 CPT inconclusive and S-ASM inh 5.5%.
Screening COc1ccc(CSC(=S)NNc2ccccc2)cc1 returned TDP1 cell noCPT 18.4µM*, TGFb inhibitor 4.8%, IL1B secr inh 40.5, HepG2 viability 1.1% and DT40 TDP1 CPT inconclusive.
CCOC(=O)C1=C(C)N(CCCC(=O)O)C(=O)NC1c1ccccc1OS(=O)(=O)c1ccccc1[N+](=O)[O-] (configuration not stated) was read as TDP1 cell noCPT -9.6%, TGFb inhibitor -5.2%, IL1B secr inh 15.0, HepG2 viability -22.9%, DT40 TDP1 CPT -10.6% and S-ASM inh 0.7%.
Screening CCOc1cc(/C=C2/C(=O)ON=C2C)ccc1OCc1ccccc1 returned TDP1 cell noCPT inconclusive, TGFb inhibitor -16.9%, IL1B secr inh -20.2, HepG2 viability -7.0%, DT40 TDP1 CPT -3.8% and S-ASM inh -0.7%.
`COc1ccccc1CNc1nc(NCC2CC2)nc2ccsc12` gave TDP1 cell noCPT 20.6µM*, TGFb inhibitor 12.6µM*, IL1B secr inh -82.5*, HepG2 viability 10µM* and DT40 TDP1 CPT 10.3µM*.
O=C(CNc1ccccc1)N/N=C/c1c(O)ccc2ccccc12 was read as TDP1 cell noCPT 6.51µM*, TGFb inhibitor inconclusive, IL1B secr inh 216.2, HepG2 viability -41.6%, DT40 TDP1 CPT 10.3µM* and S-ASM inh 39.0%.
Cc1cnc(CNc2ncnc3ccc(-c4ccccc4C)cc23)cn1 was read as TDP1 cell noCPT inconclusive and DT40 TDP1 CPT 16.4µM*.
COc1ccc(CC(N)c2csc(NC(=O)C(c3ccccc3)c3ccccc3)n2)cc1 (configuration not stated) was read as TDP1 cell noCPT 6.51µM*, TGFb inhibitor inconclusive, IL1B secr inh -51.9*, HepG2 viability 11.2µM* and DT40 TDP1 CPT 18.4µM*.
COc1cc2nc(C#N)nc(N)c2cc1OC was read as TDP1 cell noCPT 20µM* and DT40 TDP1 CPT inconclusive.
For CN(C)CCOc1ccccc1Cc1ccccc1 (tested in a mixture with another compound) the results were TDP1 cell noCPT -21.6% and DT40 TDP1 CPT -21.1%.
Screening COCCNC(=O)c1ccc2c(c1)N(Cc1c(F)cccc1Cl)C(=O)c1ccccc1S2 returned TDP1 cell noCPT 20.6µM*, TGFb inhibitor inconclusive, HepG2 viability -17.9% and DT40 TDP1 CPT -26.6%.
`COc1cccc(-c2ncnn2-c2sc3c(c2C#N)CCCCC3)c1OC` gave TDP1 cell noCPT inconclusive, TGFb inhibitor -3.5%, HepG2 viability -4.9% and DT40 TDP1 CPT -16.6%.
COc1ccc(C2C=C(c3ccc(C)cc3)Nc3c(C(=O)Nc4ccccc4)cnn32)cc1 (configuration not stated) was read as TDP1 cell noCPT inconclusive, TGFb inhibitor inconclusive, HepG2 viability -11.7% and DT40 TDP1 CPT inconclusive.
Screening COc1cc(-c2cc(OC)c3c(C)oc(C)c3c(=O)c2)ccc1OC(=O)c1ccc(C)cc1 returned TDP1 cell noCPT 5.8µM*, TGFb inhibitor 0.0%, HepG2 viability -17.3% and DT40 TDP1 CPT 5.17µM*.
`COC(=O)CSc1[nH]c2ccccc2c1[N+](=O)[O-]` gave TDP1 cell noCPT -28.8%, TGFb inhibitor inconclusive, IL1B secr inh 5.5, HepG2 viability -22.8%, DT40 TDP1 CPT 18.4µM* and S-ASM inh 26.9%.
`CC(C)(C)c1ccc(C(=O)NCC(c2cccs2)S(=O)(=O)c2ccc(F)cc2)cc1` (configuration not stated) gave TDP1 cell noCPT 20.6µM*, TGFb inhibitor inconclusive, HepG2 viability -24.6% and DT40 TDP1 CPT 18.4µM*.
For COc1ccc(S(=O)(=O)Nc2cccc(-c3ccc(N4CCC(C)CC4)nn3)c2)cc1OC the results were TDP1 cell noCPT inconclusive, TGFb inhibitor -1.1%, HepG2 viability -23.7% and DT40 TDP1 CPT inconclusive.
`COc1ccc(OCC(=O)Nc2cc(-c3nn(C)c(=O)c4ccccc34)ccc2OC)cc1` gave TDP1 cell noCPT 16.4µM*, TGFb inhibitor -11.4%, IL1B secr inh -2.2, HepG2 viability -21.2%, DT40 TDP1 CPT 16.4µM* and S-ASM inh -0.4%.
`Cc1cc(S(=O)(=O)N2CCCCC2CCNC(=O)C(=O)NCC2CCCO2)ccc1F` (configuration not stated) gave TDP1 cell noCPT inconclusive, TGFb inhibitor 1.7%, IL1B secr inh -2.8, HepG2 viability -3.3%, DT40 TDP1 CPT -6.1% and S-ASM inh -0.9%.
Cc1ccc(C(=O)Nc2ccc(C(=O)N3CCCCC3)cc2)o1 was read as TDP1 cell noCPT inconclusive, TGFb inhibitor 0.1%, IL1B secr inh inconclusive, HepG2 viability -53.9%, DT40 TDP1 CPT inconclusive and S-ASM inh 2.4%.
`CCc1cccc(NC(=O)Cn2c(=O)n(CCCCCC(=O)NCc3ccc(F)cc3)c(=O)c3sccc32)c1` gave TDP1 cell noCPT inconclusive, TGFb inhibitor -14.5%, HepG2 viability -19.1% and DT40 TDP1 CPT inconclusive.
`CN(Cc1ccccc1)C(=O)c1nc(-c2ccc(Cl)cc2)n2c1CCCCC2` gave TDP1 cell noCPT inconclusive, TGFb inhibitor inconclusive, HepG2 viability -46.2% and DT40 TDP1 CPT inconclusive.
O=C(N/C(=C/c1cccc([N+](=O)[O-])c1)C(=O)N1CCOCC1)c1ccccc1Br was read as TDP1 cell noCPT -7.3%, TGFb inhibitor -8.7%, IL1B secr inh 14.5, HepG2 viability 21.3%, DT40 TDP1 CPT -1.5% and S-ASM inh -3.3%.
`COC(=O)CCN(C(=O)c1c(C)oc2ncnc(N3CCOCC3)c12)c1ccccc1` gave TDP1 cell noCPT -2.3%, TGFb inhibitor -4.5%, HepG2 viability 4.5% and DT40 TDP1 CPT -0.8%.
